HCMV inh = qHTS Assay for inhibitors of the human cytomegalovirus (HCMV) | hit rate 4.5% among 410,000 | HFF cells, HCMV-luciferase reporter, 72 h; stronger effect = lower value | activity change, negative = inhibition, % at 57.5 µM; in the data active = activity change below about -60%; inconclusive = no clear call, values can overlap the other calls; inactive = above about -39%
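After 16 h attachment at 37C, HFF cells received test compound and HCMV-luciferase (1 PFU/cell); reporter luminescence read 72 h later, data normalized against buffer-only and known inhibitor Salinomycin.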
Vaccinia mCherry = qHTS for Stage-Specific Inhibitors of Vaccinia Orthopoxvirus: mCherry Reporter Primary qHTS | Vaccinia virus mCherry reporter infection, fluorescence | Potency, µM (titrated, usually from 36.5 µM), inactives show at the top dose activity change, negative = inhibition, hits mostly inhibitors | hit rate 0.63% among 310,000; calls by dose curve; tested in A549 cells; also: potency is read from the fitted curve at half-maximal effect; nearly all actives have a fitted effect of over 35% in size
Vaccinia Venus = qHTS for Stage-Specific Inhibitors of Vaccinia Orthopoxvirus: Venus Reporter Primary qHTS | AID 720580, 2013 | Potency, µM (series often up to 36.5 µM), for the others: at the highest dose activity change, negative = inhibition, most hits filed as inhibitors | Vaccinia virus Venus reporter expression, fluorescence | hit rate 0.46% among 330,000; calls by dose curve; tested in A549 cells; also: potency is read from the fitted curve at half-maximal effect; nearly all actives have a fitted effect of over 30% in size
FMDV inh = High Throughput Screening for Foot and Mouth Disease Virus Antivirals; Potency, µM (titrated, usually from 57.9 µM), inactives show at the highest dose activity change, negative = inhibition, hits mostly inhibitors; hit rate 1.2% among 410,000; AID 1159524, 2015; FMDV antiviral cell-based qHTS; calls by dose curve; tested in HEK293T cells; also: read-out not given here; potency is read from the fitted curve at half-maximal effect; nearly all actives have a fitted effect of over 45% in size
HCV inhibitor = qHTS Assay for Inhibitors of Hepatitis C Virus (HCV) | Huh7.5.1 HCVcc-Cre infection, luciferase reporter, 44 h | Potency, µM (top dose mostly 41.8 µM), without a hit: at the top dose activity change, negative = inhibition, hits mostly inhibitors | hit rate 3.4% among 340,000; active = well fitted inhibition curve with a large enough effect; inconclusive = small, poorly fitted or top-dose-only effect, or another doubt; inactive = no such curve, though single readings can be large or run the other way; also: potency is read from the fitted curve at half-maximal effect
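1,000 cells/well; 4 h culture; + compound; + HCVcc-Cre (~0.5 moi); 44 h; luciferase substrate, RT 15 min; read 15 sec.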
* marks the source's active call; other numbers are inactive results; i = inactive; ? = inconclusive; . = no result shown; ! = repeats disagree; [ ] = dose if it differs, or a comment. Hits are enriched below; roughly 7.3% of the tested compounds scored in any of these assays. % is scaled to controls: 0 for no effect and ±100 for the full control effect.

SMILES	HCMV inh	Vaccinia mCherry	Vaccinia Venus	FMDV inh	HCV inhibitor
CCOC(=O)N1CCN(C(=O)CSCc2nc(-c3ccccc3C)oc2C)CC1	-23	.	.	?	-28%
CCN1CCN(c2cc(C)c3cc(NC(=O)/C=C/c4cccc(OC)c4OC)ccc3n2)CC1	-100*	?	?	-12%	.
Cc1cc(N2CCN(C)CC2)nc2ccc(NC(=S)NCc3cccs3)cc12	3	?	-16%	26%	10µM*
CCN(CC)CCCN(C(=O)c1cccs1)c1nc(-c2ccc(OC)cc2)cs1	.	.	.	-14%	11µM*
CCNc1nc(N)nc(-c2cc(Cl)ccc2O)n1	.	10µM*	10µM*	15%	?
COc1ccc(Nc2c3c(nc4ccc(NC(=O)/C=C/c5cc(OC)c(OC)c(OC)c5)cc24)CCCC3)cc1OC	-102*	-10%[7.34 µM]	-17%[7.34 µM]	0%	.
O=C(NCCCCc1ccccc1)c1nn(-c2ccccc2F)nc1CO	-20	-7%	-6%	0%	.
O=C(N/N=C/c1ccc([N+](=O)[O-])s1)C(O)c1ccccc1 (configuration not stated)	-91*	.	.	43%	7.1µM*
COc1cccc(-c2cc3nc(-c4ccccc4)cc(N4CCCC(O)C4)n3n2)c1 (configuration not stated)	-33	.	.	-25%	4µM*
COc1ccc(/C=N\NC(=O)c2ccccc2Br)cc1COc1ccccc1	?	.	.	?	14µM*
CCc1noc(C)c1C(=O)Nc1nc(-c2ccc(Cl)cc2Cl)cs1	-37	?	-29%	?	10µM*
O=[N+]([O-])c1ccc(O)c(-c2cc(C(F)(F)F)nc(-c3ccccc3)n2)c1	-101*	.	.	?	1.4µM*
COc1cc(C(=O)OCCN2CCOCC2)cc(OC)c1OC	48	-1%	-8%	.	15%
Cc1ccc(-c2nnc(Nc3ccc(Br)cc3)c3ccccc23)cc1S(=O)(=O)NCC1CCCO1 (configuration not stated)	-25	-24%	-13%	59%	.
O=C(NC1CCCCC1)C(c1ccncc1)N(Cc1ccc(F)cc1)C(=O)c1ccccn1 (configuration not stated)	0	.	.	0%	0%
Fc1cccc(Nc2nc3ccccc3n3nnnc23)c1	168	-15%	-26%	23%	16%
O=C(NCCc1c[nH]c2ccccc12)O[C@H]1CC[C@@]23CCCN2C(=O)CCC[C@H]3[C@H]1Cc1ccccc1	16	.	.	.	.
CC(C)Cc1nn2c(=O)cc(COC(=O)c3ccc(NC(=O)C4CCCCC4)cc3)nc2s1	1	i	-12%	17%	.
COc1ccc(-n2ncc3c(NC(C)(C)CO)ncnc32)cc1	-6	i	-13%	-7%	.
COc1ccccc1C(=O)Nc1nnc(SCc2cc(=O)n3ccc(C)cc3n2)s1	-11	i	-5%	28%	.
CN(c1ccc(-c2csc(NC(=O)C3CC(=O)N(Cc4ccco4)C3)n2)cc1)S(C)(=O)=O (configuration not stated)	24	.	.	22µM*	?
Cc1ccc(C=C2C(Cl)=C(Cl)C(Cl)=C2Cl)cc1	.	4%	10%	18µM*	-3%
CC1CCc2c(nc3sc4c(c3c2N)CCCC4)C1 (configuration not stated)	?	-20%	?	-8%	11µM*
Cc1ccc(SCCC(=O)Nc2nccs2)cc1	-36	i	0%	-2%	6%
O=C(NCc1cccc(F)c1)c1ccccc1NC(=O)c1nsc2ccccc12	0	i	-16%	0%	.
SMILES	HCMV inh	Vaccinia mCherry	Vaccinia Venus	FMDV inh	HCV inhibitor
CC(=O)N1c2ccc(S(=O)(=O)N3CCC(C(=O)Nc4cc(C)ccn4)CC3)cc2CC1C (configuration not stated)	-69*	.	.	?	?
O=C(NC1CCCc2c1cnn2-c1ccc(F)cc1F)c1ccccn1 (configuration not stated)	-39	-29%	-10%	-28%	-18%
O=[N+]([O-])c1cc(S(=O)(=O)C(F)(F)F)ccc1N1CCN(c2ccccc2)CC1	50	-16%	-16%	?	-3%
COc1ccccc1N=c1scc(-c2ccc3c(c2)NC(=O)CO3)n1CC1CCCO1 (configuration not stated)	?	.	-29%	35µM*	?
CN(C)N=Nc1ccc(/C=C2\C=Cc3ccccc32)cc1	.	-16%	-15%	.	.
CCc1ccc(C2N=C(N)Nc3nc4ccccc4n32)cc1 (configuration not stated)	-67*	i	-5%	0%	.
Nc1cc(=O)[nH]c(SCC(=O)N2CCC(Cc3ccccc3)CC2)n1	0	.	.	-21%	14µM*
COc1ccc(/C=N/NC(=O)c2[nH]c3ccc(Cl)cc3c2-c2ccccc2)c(C(=O)O)c1OC	-99*	-9%	-27%	3%	6%
Cc1cccc(OCC(=O)Nc2ccc(O)c(-c3nc4ccccc4o3)c2)c1	.	0%	-13%	.	.
COc1ccc(NCc2nnc(SCC(=O)Nc3nc(-c4ccccc4)cs3)n2-c2ccccc2)cc1	-82*	i	-22%	-12%	?
Cc1ccc(-c2csc3ncnc(N4CCN(C(=O)c5ccccc5)CC4)c23)cc1	-70*	-5%[1.46 µM]	?	25µM*	?
COc1cccc(C(O)c2nc(/C=C/c3ccc(C(F)(F)F)cc3)cs2)c1 (configuration not stated)	-62*	1%	-2%	-21%	.
O=C(Nc1ccccc1F)N1C[C@@H]2[C@H](c3ccccc31)[C@H](CO)N2C(=O)Nc1ccccc1	1	.	.	.	.
CC1CCC(C(=O)NC(C(=O)OCC(=O)c2ccc(Br)cc2)C(C)C)CC1 (configuration not stated)	?	-2%	-3%	0%	.
CC[C@H](CO)Oc1cc(NCc2ccc(Cl)c(Cl)c2)c2ncn(C(C)C)c2c1	19	-14%	-23%	-29%	11µM*
Cc1ccc(-c2nnc3ccccc3c2C(=O)Nc2cccc(C(F)(F)F)c2)cc1	0	-7%	-8%	47%	.
C/C(=N\Nc1nc(-c2ccccc2O)nc2ccccc12)c1ccccc1	26	-18%	-6%	-4%	-4%
Cc1ccccc1CN1CCCN(Cc2ccc(Cl)cc2)S1(=O)=O	-60*	i	-22%	-8%	-26%

High-throughput results from PubChem.
